Data from the supplement of paper PMC11150407.
Counter-ions that a name gives are not always drawn. The campaign covered roughly 2,100 compounds. About 180 (8.6%) showed an effect of 50% or more. Only a selection was taken, and strong results are over-represented in it overall.

What follows are compounds tested on MOLM1 and UCSD/AML1 (averaged) (assay: cell viability relative to DMSO control (POC); higher = less growth inhibition). Conditions: 1 µM; 72 h.
Method: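 Primary viability screen in the 3q26 EVI1-high AML cell lines MOLM1 and UCSD/AML1 (1.5e3 cells/well, 384-well), compounds at 1 uM for 72 h. ATP CellTiter-Glo read-out given as percent of viable cells over DMSO control (POC), averaged over duplicates. DMSO was the negative control and 5 uM etoposide the positive control. This mapping covers the MicroSource Spectrum and Selleck anticancer libraries (drug names).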
CC[C@H](C)[C@H](N)C1=N[C@H](C(=O)N[C@@H](CC(C)C)C(=O)N[C@H](CCC(=O)O)C(=O)N[C@H](C(=O)N[C@H]2CCCCNC(=O)[C@H](CC(N)=O)NC(=O)[C@@H](CC(=O)O)NC(=O)[C@H](Cc3cnc[nH]3)NC(=O)[C@@H](Cc3ccccc3)NC(=O)[C@H]([C@@H](C)CC)NC(=O)[C@@H](CCCN)NC2=O)[C@@H](C)CC)CS1 showed a cell viability of 94.8%. CC(C)C[C@@H]1NC(=O)[C@H](CCCN)NC(=O)[C@H](C(C)C)NC(=O)[C@H](Cc2ccc(O)cc2)N[C@@H](CCC(=O)O)C(=O)N[C@@H](CC(N)=O)C(=O)[C@@H](Cc2ccccc2)NC(=O)[C@H](Cc2ccccc2)NC(=O)[C@@H]2CCCN2C(=O)[C@@H](Cc2ccccc2)NC1=O gave a cell viability of 13%. For CC1=C(CCC(=O)O)c2cc3[nH]c(cc4nc(cc5[nH]c(cc1n2)c(C)c5C(C)O)C(C)=C4C(C)O)c(C)c3CCC(=O)O (stereo unspecified), the cell viability was 107%. For COc1cc(O)c2c(c1)C(=O)c1cc(C)cc(O)c1C2=O, the cell viability was 94.9%. O=C(/C=C/c1ccc(O)c(O)c1)O[C@H](Cc1ccc(O)c(O)c1)C(=O)O was tested, and the cell viability was 104%. CNC(=O)c1cc(Oc2ccc(NC(=O)Nc3ccc(Cl)c(C(F)(F)F)c3)c(F)c2)ccn1 [Regorafenib (BAY 73-4506)] was tested, and the cell viability was 28.9%. Work on CNC(=O)c1cc(Oc2ccc(NC(=O)Nc3cc(C(C)(C)C)nn3-c3ccc4ncccc4c3)c(F)c2)ccn1 [DCC-2036 (Rebastinib)] yielded a cell viability of 24.6%. CNC(=O)c1cc(Oc2ccc(NC(=O)Nc3ccc(Cl)c(C(F)(F)F)c3)cc2)ccn1 [Sorafenib (Nexavar)] was tested, and the cell viability was 59.7%. Cc1ccc(-n2nc(C(C)(C)C)cc2NC(=O)Nc2ccc(OCCN3CCOCC3)c3ccccc23)cc1 [BIRB 796 (Doramapimod)] gave a cell viability of 85.1%. Cc1cc(OC(=O)c2c(C)cc(O)cc2O)cc(O)c1C(=O)O was tested, and the cell viability was 103%. Compound Nc1ccccc1C(=O)CC(N)C(=O)O (stereo unspecified) has a cell viability of 98.1%. For CC(C)=CCC[C@@H](C)[C@@H]1CC[C@]2(C)C3=C(CC[C@@]12C)[C@@]1(C)CC[C@H](O)C(C)(C)[C@@H]1CC3, the cell viability was 97.6%. Work on COc1cc(OC)c2ccc(=O)oc2c1 yielded a cell viability of 99.1%. COc1cc(OC)c2c(c1Cl)O[C@@]1(C(=O)CC(=O)C[C@H]1C)C2=O gave a cell viability of 102%. Compound Cc1ccc(C(=O)Nc2ccc(CN3CCN(C)CC3)c(C(F)(F)F)c2)cc1C#Cc1cnc2cccnn12 has a cell viability of 4.31%. CS(=O)(=O)N1CCN(Cc2cc3nc(-c4cccc5[nH]ncc45)nc(N4CCOCC4)c3s2)CC1 [Pictilisib (GDC-0941)] was tested, and the cell viability was 51.1%. Compound CC1(C)C(=O)C=C[C@]2(C)[C@H]3CC[C@@]4(C)[C@H](c5ccoc5)OC(=O)[C@H]5O[C@]54[C@]3(C)C(=O)C[C@@H]12 has a cell viability of 84.7%. Compound COc1ccc2c(c1)O[C@H]1c3ccc(OC)cc3OC[C@@H]21 has a cell viability of 105%. For Cc1cc2c(F)c(Oc3ncnn4cc(OC[C@@H](C)O)c(C)c34)ccc2[nH]1, the cell viability was 89.6%. Oc1cc(O)c2c(c1)O[C@H](c1ccc(O)c(O)c1)[C@H](O)C2 gave a cell viability of 96.7%. Work on O=C(Nc1cccnc1)N1CCC(Cc2cccc(Oc3ccc(C(F)(F)F)cn3)c2)CC1 yielded a cell viability of 56.7%. In the case of O=C(O)c1cccnc1, the cell viability is reported as 95%. O=C(/C=C/c1cccnc1)NCCCCC1CCN(C(=O)c2ccccc2)CC1 gave a cell viability of 12%. For COc1c(O)cc(O)cc1O, the cell viability was 98.8%. With O=C(O)CC[C@H]1CC[C@@](c2cc(F)ccc2F)(S(=O)(=O)c2ccc(Cl)cc2)CC1 the cell viability was 71%. With Cc1cccc2c3c(ccc12)C1=C(C(=O)C3=O)[C@@H](C)CO1 the cell viability was 98.4%. CC1(C)CCC(c2ccc(Cl)cc2)=C(CN2CCN(c3ccc(C(=O)NS(=O)(=O)c4ccc(N[C@H](CCN5CCOCC5)CSc5ccccc5)c(S(=O)(=O)C(F)(F)F)c4)cc3)CC2)C1 [ABT-263 (Navitoclax)] showed a cell viability of 6.23%. For CN(C)CC[C@H](CSc1ccccc1)Nc1ccc(S(=O)(=O)NC(=O)c2ccc(N3CCN(Cc4ccccc4-c4ccc(Cl)cc4)CC3)cc2)cc1[N+](=O)[O-], the cell viability was 32.3%. Work on NC1(C(=O)O)CCC1 yielded a cell viability of 102%. OC[C@H]1O[C@@](CO)(O[C@H]2O[C@H](CO)[C@@H](O)[C@H](O)[C@H]2O)[C@@H](O[C@H]2O[C@H](CO)[C@@H](O)[C@H](O)[C@H]2O)[C@@H]1O showed a cell viability of 103%. CC(C)=CCc1c(O)cc2occ(-c3ccc4c(c3)OCO4)c(=O)c2c1O showed a cell viability of 100%. With C[C@@H]1CC[C@H]2[C@](C)(CO)[C@@H](O)CC[C@]2(C)[C@@]12CC[C@@](CO)(CCO)O2 the cell viability was 89.3%. C[C@@H]1O[C@@H](O[C@H]2[C@H](Oc3cc(O)c4c(=O)cc(-c5ccc(O)cc5)oc4c3)O[C@H](CO)[C@@H](O)[C@@H]2O)[C@H](O)[C@H](O)[C@H]1O was tested, and the cell viability was 110%. Work on Sc1nc2ccccc2s1 yielded a cell viability of 115%. C=CC(C)(O)CCC1C(=C)CC(O)C2C(C)(C)CCCC12C (stereo unspecified) showed a cell viability of 105%. CC[C@]1(O)C[C@@H]2CN(CCc3c([nH]c4ccccc34)[C@@](C(=O)OC)(c3cc4c(cc3OC)N(C)[C@H]3[C@@](O)(C(=O)OC)[C@H](OC(C)=O)[C@]5(CC)C=CCN6CC[C@]43[C@@H]65)C2)C1 showed a cell viability of 7.14%. CC[C@]1(O)C[C@H]2CN(CCc3c([nH]c4ccccc34)[C@@](C(=O)OC)(c3cc4c(cc3OC)N(C=O)[C@H]3[C@@](O)(C(=O)OC)[C@H](OC(C)=O)[C@]5(CC)C=CCN6CC[C@]43[C@@H]65)C2)C1 showed a cell viability of 11.3%. CC[C@]1(O)C[C@H]2CN(CCc3c([nH]c4ccccc34)[C@@](C(=O)OC)(c3cc4c(cc3OC)N(C=O)[C@H]3[C@@](O)(C(=O)OC)[C@H](OC(C)=O)[C@]5(CC)C=CCN6CC[C@]43[C@@H]65)C2)C1 [Vincristine Sulfate] showed a cell viability of 7.83%. CC[C@]1(O)C[C@@H]2CN(CCc3c([nH]c4ccccc34)[C@@](C(=O)OC)(c3cc4c(cc3OC)N(C)[C@H]3[C@@](O)(C(=O)OC)[C@H](OC(C)=O)[C@]5(CC)C=CCN6CC[C@]43[C@@H]65)C2)C1 [Vinblastine] gave a cell viability of 8.43%. COc1ccc2c(=O)c(-c3ccc(O)cc3)coc2c1 gave a cell viability of 84.7%. CC(C)c1c(O)ccc2c1CC[C@H]1C(C)(C)CCC[C@]21C gave a cell viability of 90.4%.
